# An excerpt weighted towards active compounds, which were near 6% of everything screened.
# Chronic BCR inh = blocks chronic active B-cell receptor signaling; ABC-DLBCL IkBa-CBG/CBR reporter, luminescence ratio, 4 h; Potency, µM (top dose mostly 46.1 µM), without a hit: at the highest dose activity change, negative = inhibition, most hits filed as inhibitors; 340,000 tested, 0.05% active; AID 493014; active = well fitted inhibition curve with a large enough effect in the signal ratio, with a control signal flat, not every such curve was filed as active; inconclusive = small, poorly fitted or top-dose-only effect, or effect the other way, or a change in a side signal; the % refers to the signal ratio;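 also: potency is read from the fitted curve at half-maximal effect; plate controls were basal doxycycline-induced cells for no effect and cells given 10 µM MG132 for full effect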
#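 Concentration-response series (up to 46 uM) were applied to TMD8 dual-reporter cells for 4 h at 37C with doxycycline. Green/red ratio, after filter-overlap correction, defined %Activity; red signal alone was normalised to basal cells and zero luminescence.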
# D3 antag = D3 dopamine receptor (human) antagonism; P35462; D3R cells, DiscoveRx beta-arrestin luminescence, antagonist mode; hits give low values; max response, negative = inhibition, %; 360,000 tested, 2.5% active; in the data active = max response below about -50%; inconclusive = no clear call, values can overlap the other calls; also: % is scaled to controls: 0 for no effect and ±100 for the full control effect
#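 Cells expressing the human receptor were seeded at 1500 cells/well, incubated overnight at 37 degrees C in 5% CO2, then exposed to library compounds with dopamine controls for 90 minutes at 37 degrees C before luminescent detection.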
# D1 antagonist = human D1 dopamine receptor antagonism; P21728; HEK293 TREx D1 cells, calcium flux, dopamine EC80; hits give low values; activity change, negative = inhibition, % at 10 µM; 360,000 tested, 3.2% active; AID 504652; in the data active = activity change below about -30%; also: % is scaled to controls: 0 for no effect and ±100 for the full control effect
# Target sequence (P21728 whole entry, looked up): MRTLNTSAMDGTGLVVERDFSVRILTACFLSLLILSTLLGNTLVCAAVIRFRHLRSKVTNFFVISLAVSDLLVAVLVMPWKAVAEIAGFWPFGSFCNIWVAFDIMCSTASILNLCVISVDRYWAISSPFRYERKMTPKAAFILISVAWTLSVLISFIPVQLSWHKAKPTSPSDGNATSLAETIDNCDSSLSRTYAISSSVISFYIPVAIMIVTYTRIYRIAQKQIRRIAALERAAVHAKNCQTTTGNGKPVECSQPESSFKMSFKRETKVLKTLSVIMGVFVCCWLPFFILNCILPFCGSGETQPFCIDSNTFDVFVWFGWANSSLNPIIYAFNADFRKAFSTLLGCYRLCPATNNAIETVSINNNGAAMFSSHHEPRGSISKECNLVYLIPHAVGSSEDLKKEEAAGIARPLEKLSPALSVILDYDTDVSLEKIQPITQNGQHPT
#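 Inducible Hek293 Trex D1 cells (tetracycline, overnight, 30 C). Calcium dye 30–90 min RT. Antagonist mode: EC80 dopamine added after 180 s compound read.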
# DRD3 agonist = agonists of human D3 dopamine receptor. P35462. D3R DiscoveRx beta-arrestin cells, luminescence, 90 min. max activation, %. 410,000 tested, 0.58% active; in the data active = max activation above about 30%; also: 0% is about no effect
#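 Agonist mode: compounds and dopamine controls were applied to plated cells for 90 min at 37 degrees C after an overnight attachment at 1500 cells/well. Luminescent read-out followed 30 - 60 minutes at room temperature with DiscoveRx detection reagent.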
# D1 ag = human D1 receptor agonism | P21728 | HEK293 T-REx D1 cells, calcium flux, agonist mode | activation, % at 2 µM | 360,000 tested, 1% active; in the data active = activation above about 30%; also: 0% is about no effect
#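 Tetracycline-induced HEK293 TREx D1 cells, force-coupled to calcium signalling, were dye-loaded with a no-wash calcium kit. Compound was pin-added after a 10 s baseline. Fluorescence was read kinetically at 1 cycle/s for 180 s, with calcium rises flagged as agonism.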
# D1 PAM = enhances dopamine response at the human D1 receptor | HEK293 TREx D1 cells, calcium flux, dopamine EC20 potentiation | potentiation, % at 10 µM | 360,000 tested, 0.036% active | AID 504651; in the data active = potentiation above about 30%; also: 0% is about no effect
# Active calls of the source: *; u = inconclusive; x = no result given; ! = a repeat was not active.
SMILES,Chronic BCR inh,D3 antag,D1 antagonist,DRD3 agonist,D1 ag,D1 PAM
CCOc1ccc(S(=O)(=O)N2CCN(S(=O)(=O)c3ccc(C(C)=O)cc3)CC2)cc1,6.0%,-1.0,5.8,3.1,-1.0,-7.8
O=C(O)COc1ccc(C(=O)c2ccccc2)cc1,1.3%,-1.1,-30.5*,3.6,5.6,-2.5
Cc1ccc(-c2csc(C3C(N)=NC(S)=C(C#N)C34CCCCC4)n2)cc1 (stereo not given),11.4%,-71.8*,-5.5,7.3,-2.3,1.4
COc1ccc(CCN2CC(=O)NC(=O)C2)cc1OC,x,70.2,x,3.1,x,x
CNC(C)CCC=C(C)C (stereo not given),x,x,x,-19.7,x,x
Cc1ccc(-n2ncc(C(=O)NCCN3CCC(Cc4ccccc4)CC3)c2C2CCN(C(=O)OC(C)(C)C)CC2)cc1,x,x,-9.6,-21.3,56.2*,0.7
CCCCOc1ccc(CNC(=O)c2ccc(NC(=O)N3CCCCc4ccccc43)cc2)cc1,x,x,-8.2,-8.5,4.1,-4.8
COc1cc(C(C)=O)ccc1Oc1ncnc2c1cnn2-c1ccccc1,-1.5%,7.6,-12.1,36.1*,5.7,-7.4
Cc1ccc(-n2c(C)cc3c2CC(C)(C)CC3=O)cc1C,2.0%,-88.4*,13.5,-5.3,24.3,-1.5
FC(F)(F)c1cccc(N2CCN(CC3CC=CCC3)CC2)c1 (stereo not given),6.1%,-65.6*,20.1,-17.4,3.1,5.2
CC(=O)N1CCCc2cc(S(=O)(=O)N3CCC(C(=O)NCc4cccc(C)c4)CC3)ccc21,x,x,14.1,-9.1,0.4,-1.9
OC(COc1cccc2ccccc12)CN1CCN(c2cccc(Cl)c2)CC1 (stereo not given),u,-6.1,12.4,44.8*,4.3,11.1
c1ccc(Cc2c[nH]c3ccccc23)cc1,4.2%,12.1,-1.7,2.1,4.0,-0.8
Cc1ccc(C)c(C(=O)N2CCC(c3nc4c(nnn4Cc4ccccc4)c(=O)[nH]3)CC2)c1,x,x,-11.3,-1.5,11.4,-0.6
CC(C)c1ccc(NC(=O)COC(=O)CSc2nnc(N)s2)cc1,u,-21.6,-9.9,-5.9,2.9,-4.3
CN(C)CCCN(C(=O)c1ccco1)c1nc2c(F)cccc2s1,11.0%,-11.5,18.9,-6.6,6.8,-2.2
CC(=O)N1CCCc2cc(S(=O)(=O)NCCC3=CCCCC3)ccc21,2.6%,-16.9,-30.3*,0.9,13.0,-7.2
Cc1cc(/C=C(\C#N)C(=O)NCc2ccccc2)cc(C)c1O,-1.3%,-0.7,2.7,-3.0,5.6,-5.7
Cc1nnc2c(N3CCN(c4ccccc4F)CC3)nc3ccccc3n12,x,x,-4.1,-8.9,7.9,-1.6
CCOC(=O)c1c(NC(=O)CSc2nnc3c(n2)[nH]c2ccc(F)cc23)sc(C(C)=O)c1C,6.8%,-3.6,0.5,0.1,1.5,-2.8
Cc1c2cnn(CC(=O)Nc3cccc(C(F)(F)F)c3)c(=O)c2c(C)n1Cc1ccccc1Cl,x,x,5.8,5.6,1.5,-0.1
CN(C)/N=C/C=C1\CCC/C(=C\c2ccc(F)c(F)c2)C1=O,-26.5%,-4.6,x,-1.7,0.0,-4.2
CCOC(=O)C1=C(N)Oc2c(oc(CO)cc2=O)C1c1c(F)cccc1Cl (stereo not given),u,-4.5,-63.7*,2.0,0.3,2.3
COc1ccccc1-n1cc(-c2ccc(Br)cc2)[nH]c1=S,u,5.2,11.8,-5.1,0.7,-6.1
CC1(C)S[C@@H]2[C@H](NC(=O)C(C(=O)Oc3ccc4c(c3)CCC4)c3ccccc3)C(=O)N2[C@H]1C(=O)O (stereo not given in full),x,x,x,-11.1,x,x
SMILES,Chronic BCR inh,D3 antag,D1 antagonist,DRD3 agonist,D1 ag,D1 PAM
CCn1c(C)c(C)c2cc(C(=O)NCc3ccc(F)cc3)ccc21,x,x,15.6,-17.3,34.1*,-3.9
COc1cccc(-c2onc3ccc(C4(C)OCCO4)cc23)c1,-1.8%,26.7,9.2,31.8*,0.5,-1.6
CCn1c(C)c(C(C)=O)c(N2CCC(C(N)=O)CC2)nc1=S,x,-18.1,0.8,0.4,1.5,0.9
Cc1nc2scc(-c3ccccc3)c2c(=O)n1N=C1C=CC(=O)C=C1,u,-82.6*,-10.0,-18.3,3.2,-5.0
O=Cc1s/c(=N\S(=O)(=O)c2ccccc2)n(CCCCl)c1Cl,u,-119.7*,-28.5,-23.7,-0.4,-12.4
Nc1ccc(O)c(C(=O)O)c1,x,x,x,11.4,x,x
CC1(C)CC(=O)C2=C(C1)Nc1ccccc1[S@]2=O,13.1%,71.3,-3.2,-3.2,1.6,15.2
O=C(CCN1CCCCCC1)Nc1ccc(F)c(F)c1,u,-61.9*,-11.0,-11.7,12.9,3.7
Cc1cccc(-n2ncc3c(Nc4ccc(F)cc4)ncnc32)c1,u,3.3,-49.1*,-5.2,0.1,-16.6
Cc1ccc(Cl)cc1N1CCN(C(=O)c2cc3c(=O)n(C)c4ccccc4c3n2C)CC1,1.4%,18.1,-36.1*,5.7,2.7,x
Cc1ccc(Oc2nnc(-c3cccs3)c3ccccc23)cc1,-0.9%,-14.7,13.7,-11.5,0.3,-1.4
Cc1ccc(NC(=O)C2(C)CCN2C2Cc3ccccc3C2)cc1 (stereo not given),x,11.7,x,-4.1,x,x
Cc1ccccc1C(=O)NNC(=S)NC(=O)c1ccccc1,u,-10.1,-37.3*,-4.9,279.3*,-0.7
O=C(/C=C/c1ccccc1)NC(NC(=S)Nc1ccc(Cl)cc1)C(Cl)(Cl)Cl (stereo not given),u,-19.2,-3.2,-6.2,5.7,-2.8
COc1ccc(Cl)cc1NC(=O)CN(c1cc(C)cc(C)c1)S(=O)(=O)c1c(C)n[nH]c1C,x,x,-0.4,-3.2,4.5,-1.6
COC(=O)c1ccc(NC(=O)CN(C)S(=O)(=O)c2ccc(Br)s2)cc1,x,x,-15.9,-2.3,11.1,-4.3
Cc1c(-n2cc(C(=O)c3ccccc3O)cc(C#N)c2=O)c(=O)n(-c2ccccc2)n1C,6.9%,15.9,-6.5,2.0,35.6*,-11.8
C[C@H](NC(=O)c1nc[nH]c1C(=O)N[C@@H](Cc1ccccc1)C(=O)OC(C)(C)C)c1ccccc1,-5.8%,-57.9*,9.2,-42.5,3.1,2.5
COc1ccc(-c2sc(Nc3ccccc3)n[n+]2-c2ccccc2)cc1Br,u,-1.4,-30.7*,4.9,3.6,0.2
